Assay outcomes from PubChem.
In the library only some 2.7% were active in any assay of this set; here they are far more common.
IDE act – boosts human insulin-degrading enzyme activity in HEK cells; FAbeta-B cleavage, fluorescence polarization; 0% vehicle, 100% cell-free pure enzyme wells; activation, % at 5.96 µM; 340,000 tested, 0.073% active;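 active = activation above the mean of all tested compounds plus 3 SD, set per screening campaign, cut at about 17% in these data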
TMEM16A inh – blocks the mouse calcium-activated chloride channel TMEM16A; Q8BHY3; HEK293 TMEM16A/YFP iodide influx fluorescence, ionomycin; normalized B-score (activity score, 25-100; higher = stronger inhibition) at 10 µM; 310,000 tested, 1.2% active; AID 588511;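 active = ratio plate-corrected score three or more library SD toward inhibition, starting fluorescence score within five deviations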;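 note: score derived from kinetic fluorescence span divided by baseline fluorescence per well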
CHT allo act – allosteric activators of human choline transporter CHT; AID 488977; B-score at 10 µM; 310,000 tested, 0.49% active; Q9GZV3; CHT-expressing cells, membrane potential dye, choline EC20; hits give high values; LV-AA mutant CHT in HEK293 cells;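 active = initial fluorescence not abnormally high and integrated response B-score, plate-corrected, over 3 SD above library mean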
Target sequence (Q9GZV3 whole entry, looked up): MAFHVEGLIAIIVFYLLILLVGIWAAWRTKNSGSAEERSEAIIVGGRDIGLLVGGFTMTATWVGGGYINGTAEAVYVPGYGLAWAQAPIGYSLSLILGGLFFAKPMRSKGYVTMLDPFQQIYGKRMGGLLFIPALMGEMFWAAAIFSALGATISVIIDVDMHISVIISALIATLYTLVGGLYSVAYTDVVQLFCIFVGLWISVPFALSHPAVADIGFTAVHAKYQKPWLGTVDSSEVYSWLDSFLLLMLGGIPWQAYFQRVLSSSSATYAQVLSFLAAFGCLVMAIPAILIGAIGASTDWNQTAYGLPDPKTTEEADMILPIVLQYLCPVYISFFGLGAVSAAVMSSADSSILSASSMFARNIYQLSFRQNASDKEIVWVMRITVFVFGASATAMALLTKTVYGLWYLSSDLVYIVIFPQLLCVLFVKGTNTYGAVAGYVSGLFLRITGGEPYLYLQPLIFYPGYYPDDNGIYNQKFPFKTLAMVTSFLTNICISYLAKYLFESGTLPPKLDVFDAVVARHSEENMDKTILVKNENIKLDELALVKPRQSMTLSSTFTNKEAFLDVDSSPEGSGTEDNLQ
TMEM16A act – activates or potentiates the mouse TMEM16A chloride channel; Q8BHY3; HEK293 TMEM16A/YFP-H148Q/I152L, iodide quench fluorescence; hits give low values; B-score at 10 µM; 340,000 tested, 0.3% active; AID 623877;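 active = fluorescence-ratio B-score plate-corrected deviation score at least 3 library SD below zero, with starting fluorescence score within 5 deviations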;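 note: channel opened by trigger with iodide after compound preincubation; score built on the fluorescence ratio of max minus min over baseline; more negative score means more quench and so TMEM16A activation or potentiation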
CHT block – human CHT choline transport inhibition; CHT-expressing cells, membrane potential dye, choline response; hits give low values; B-score at 10 µM; 310,000 tested, 0.86% active;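 active = B-score over 3 SD under the library average, and starting fluorescence ratio not unusually high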;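 note: choline stimulus applied at its EC90 after an EC20 pre-addition; B-score computed on integrated fluorescence ratio after choline addition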
IDE cell inh – inhibitors of human insulin-degrading enzyme in cells; P14735; AID 434962; inhibition, % at 5.59 µM; HEK cells, FAbetaB cleavage, fluorescence polarization; 320,000 tested, 0.41% active;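 active = percent inhibition above the average of all tested compounds plus 3 SD, set per screening campaign, cut at about 16% in these data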;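 note: IDE supplied by intact live HEK cells; FP after avidin binding of uncleaved biotin substrate so inhibition keeps polarization high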
CHT inh conf – human CHT inhibition, confirmatory screen; 2,400 tested, 70% active; shares compounds with CHT block; CHT activity remaining % of control (hits give low values), % at 10 µM; CHT-expressing cells, choline membrane potential dye; LV-to-AA substituted CHT, HEK293 cells; AID 493221;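 active = choline transporter activity left, mean of duplicates at 10 µM, below buffer-only control mean minus 3 SD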;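 note: depolarization triggered by choline at its EC90 following an EC20 pre-addition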
HEK293 CHT ctr – counter-screen for CHT inhibitors: effect in parental HEK293 cells. shares compounds with CHT block. membrane potential dye, choline response; active = decrease or increase beyond buffer ±3SD. membrane potential ratio readout (active if shifted either direction beyond buffer ±3SD; no single direction) at 10 µM. 2,400 tested, 4% active. AID 493222;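 note: parental cells lack the transporter so any hit is non-specific; ratio is peak minus trough fluorescence over baseline after EC90 choline challenge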
TMEM16A reconf – TMEM16A (mouse) chloride channel inhibition, re-confirmation. shares compounds with TMEM16A inh. HEK293 TMEM16A/YFP-H148Q, iodide quench fluorescence; ionomycin added to raise cell calcium. inhibition, % at 10 µM. 2,300 tested, 39% active. AID 652189;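 active = mean duplicate percent inhibition, scaled so buffer wells are 0 and the reference blocker 100, over three buffer SD above buffer mean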
HEK293 Ca mobil – calcium mobilization counter-screen hit for TMEM16A inhibitor series; shares compounds with TMEM16A inh; TMEM16A/YFP HEK293, Fluo4 calcium mobilization; calcium response (% of ionomycin), % at 10 µM; 2,300 tested, 2% active; AID 652231;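 active = duplicate-averaged calcium signal over 20% of the ionomycin maximum, relative to buffer baseline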;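 note: each well's signal is peak minus trough fluorescence divided by its pre-addition baseline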
YFP-HEK293 quench – counter-screen for TMEM16A inhibitors: effect in parental YFP-HEK293 cells | iodide YFP quench, ionomycin | 2,300 tested, under 10 active | shares compounds with TMEM16A inh | YFP ratio F(max-min)/F0 at 10 µM;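 active = yellow fluorescent protein signal ratio exceeding the buffer control mean by over 5 SD of those controls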;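 note: ratio is mean of duplicate wells from kinetic YFP trace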
ClC-1 inh – selectivity of TMEM16A inhibitors: inhibition of rat ClC-1 chloride channel; shares compounds with TMEM16A inh; CHO ClC-1-YFP, iodide influx fluorescence quench; iodide control reads 0, buffer control 100; ratio percent, % at 10 µM; 2,300 tested, under 10 active; AID 652236;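 active = duplicate-mean ratio percent above the mean of iodide-only control wells, which defines zero, plus 5 of their SD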;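 note: higher percent means stronger block of ClC-1 iodide influx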
Each line names hits and unclear results; the compound was inactive in the other large screens (follow-up assays come after a bar, where shown).

O=C(CNC(=O)c1ccc(Cl)cc1)OC1CCOC1=O (centres undefined)	none
FC(F)(F)c1cccc(-c2nc3nc(Cl)c(Cl)nc3[nH]2)c1	TMEM16A inh 25, CHT block -7.8 | CHT inh conf 50% | HEK293 CHT ctr inactive | TMEM16A reconf 31% | HEK293 Ca mobil inactive | YFP-HEK293 quench inactive | ClC-1 inh inactive
C[C@H](NC(=O)OC(C)(C)C)c1nnc(SCC(=O)c2ccc(Cl)cc2)o1	TMEM16A inh 100, CHT block -5.3 | CHT inh conf 69% | HEK293 CHT ctr inactive | TMEM16A reconf inactive | HEK293 Ca mobil inactive | YFP-HEK293 quench inactive | ClC-1 inh inactive
CCS(=O)(=O)Nc1ccc(C2=NN(S(=O)(=O)CC)C(c3cccs3)C2)cc1 (centres undefined)	none
CCCC(=O)Nc1c2c(nn1-c1ccc(C)cc1)CS(=O)(=O)C2	TMEM16A inh 100, CHT block -6.1 | CHT inh conf inactive | HEK293 CHT ctr inactive | TMEM16A reconf inactive | HEK293 Ca mobil inactive | YFP-HEK293 quench inactive | ClC-1 inh inactive
C[C@H](CO)N1C[C@H](C)[C@@H](CN(C)CC2CC2)Oc2c(NC(=O)Cc3ccccc3)cccc2C1=O	none (no result: TMEM16A inh, CHT allo act, CHT block)
Cc1ccc(CNC(=O)c2ccccc2NS(=O)(=O)c2ccc(Cl)nc2)cc1	TMEM16A inh 100, CHT block -5.7 | CHT inh conf 54% | HEK293 CHT ctr inactive | TMEM16A reconf 18% | HEK293 Ca mobil inactive | YFP-HEK293 quench inactive | ClC-1 inh inactive
CCOC(=O)c1ccccc1NC(=O)COC(=O)CCC1CCCC1	none (no result: TMEM16A inh, CHT allo act, CHT block)
COc1cccc(CN(C)C(=O)c2cc(COc3ccc4ncccc4c3)on2)c1	TMEM16A inh 25, CHT block -6 | CHT inh conf inactive | HEK293 CHT ctr inactive | TMEM16A reconf 38% | HEK293 Ca mobil inactive | YFP-HEK293 quench inactive | ClC-1 inh inactive
CC12CN(C(=O)c3ccc([N+](=O)[O-])cc3)CC(C)(CN(C(=O)c3ccc([N+](=O)[O-])cc3)C1)C2=O	none (no result: IDE act, TMEM16A act)
CC(C)c1ccc2c(c1)C1(NN=C(c3ccccc3)S1)C(=O)N2 (centres undefined)	TMEM16A inh 25, CHT block -6.6 | CHT inh conf 56% | HEK293 CHT ctr inactive | TMEM16A reconf 29% | HEK293 Ca mobil inactive | YFP-HEK293 quench inactive | ClC-1 inh inactive
CCOc1ccc(Br)cc1CNCc1cccnc1	none (no result: IDE cell inh)
Cc1ccc(C)c(S(=O)(=O)C(C#N)c2nc3ccccc3nc2N2CC(C)OC(C)C2)c1 (centres undefined)	TMEM16A inh 25, CHT block -8.1 | CHT inh conf 41% | HEK293 CHT ctr inactive | TMEM16A reconf 18% | HEK293 Ca mobil inactive | YFP-HEK293 quench inactive | ClC-1 inh inactive
O=C(N/N=C/c1c[nH]c2ccccc12)C1CC1(c1ccccc1)c1ccccc1 (centres undefined)	none
CN(C)c1cc[n+](CC[n+]2ccc(N(C)C)cc2)cc1	none
O=c1cc(-c2ccccc2)nc2c(-c3ccccc3)c(C(F)(F)F)[nH]n12	TMEM16A inh 100, CHT block -5.7 (no result: IDE act) | CHT inh conf 69% | HEK293 CHT ctr inactive | TMEM16A reconf 58% | HEK293 Ca mobil inactive | YFP-HEK293 quench inactive | ClC-1 inh inactive
Cc1cc(O)ccc1C1(c2ccc(O)cc2C)OC(=O)c2ccccc21	TMEM16A inh 25, CHT block -12 | CHT inh conf 63% | HEK293 CHT ctr inactive | TMEM16A reconf 43% | HEK293 Ca mobil inactive | YFP-HEK293 quench inactive | ClC-1 inh inactive
COC(=O)c1ccc(O)c(Sc2cc(C(=O)OC)ccc2O)c1	TMEM16A inh 100, CHT block -5.3 | CHT inh conf inactive | HEK293 CHT ctr inactive | TMEM16A reconf 19% | HEK293 Ca mobil inactive | YFP-HEK293 quench inactive | ClC-1 inh inactive
O=C(CCCNC(=O)c1ccc(Cl)cc1)Nc1ccccc1C(F)(F)F	none
C=CCn1c(-c2ccccc2)c[nH]c1=S	none
O=C(Nc1cc(S(=O)(=O)N2CCCCC2)ccc1O)c1ccccc1NS(=O)(=O)c1ccc(F)c(F)c1	TMEM16A inh 25, CHT block -9.4 | CHT inh conf 28% | HEK293 CHT ctr inactive | TMEM16A reconf 50% | HEK293 Ca mobil inactive | YFP-HEK293 quench inactive | ClC-1 inh inactive
O=C(NNC(=S)Nc1cccc(C(F)(F)F)c1)c1cccc(Cl)c1	none
Cn1[nH]cc(C=NC(N)=O)c1=O	none (no result: TMEM16A inh, CHT allo act, CHT block, IDE cell inh)
COC(=O)c1c(-c2ccccc2)csc1N	none
CCCc1cc(C(=O)NNC(=S)NCc2ccccc2)cs1	TMEM16A inh 100, CHT block -8.2 | CHT inh conf 54% | HEK293 CHT ctr inactive | TMEM16A reconf inactive | HEK293 Ca mobil inactive | YFP-HEK293 quench inactive | ClC-1 inh inactive
CCOC(=O)C1=CNS(=O)(=O)NC1c1ccc2ccccc2c1 (centres undefined)	none (no result: TMEM16A inh, CHT allo act, TMEM16A act, CHT block, IDE cell inh)
CC(=O)c1cccc(S(=O)(=O)N2CCC(C(=O)Nc3cccc(C(=O)NC4CC4)c3)CC2)c1	none (no result: TMEM16A inh, CHT allo act, CHT block)
CC1CCN(C(=O)CSCC(=O)Nc2nc(-c3cccs3)cs2)CC1	TMEM16A inh 100, CHT block -5.3 | CHT inh conf inactive | HEK293 CHT ctr inactive | TMEM16A reconf inactive | HEK293 Ca mobil inactive | YFP-HEK293 quench inactive | ClC-1 inh inactive
